Test results from ChEMBL document CHEMBL2218924, “A broad activity screen in support of a chemogenomic map for kinase signalling research and drug discovery” (Biochem J, 2013).

What was measured:
[1] = target: T1, Ephrin type-B receptor 1 (Homo sapiens) (UniProt P54762); details: at 10 µM
T1 sequence (whole entry): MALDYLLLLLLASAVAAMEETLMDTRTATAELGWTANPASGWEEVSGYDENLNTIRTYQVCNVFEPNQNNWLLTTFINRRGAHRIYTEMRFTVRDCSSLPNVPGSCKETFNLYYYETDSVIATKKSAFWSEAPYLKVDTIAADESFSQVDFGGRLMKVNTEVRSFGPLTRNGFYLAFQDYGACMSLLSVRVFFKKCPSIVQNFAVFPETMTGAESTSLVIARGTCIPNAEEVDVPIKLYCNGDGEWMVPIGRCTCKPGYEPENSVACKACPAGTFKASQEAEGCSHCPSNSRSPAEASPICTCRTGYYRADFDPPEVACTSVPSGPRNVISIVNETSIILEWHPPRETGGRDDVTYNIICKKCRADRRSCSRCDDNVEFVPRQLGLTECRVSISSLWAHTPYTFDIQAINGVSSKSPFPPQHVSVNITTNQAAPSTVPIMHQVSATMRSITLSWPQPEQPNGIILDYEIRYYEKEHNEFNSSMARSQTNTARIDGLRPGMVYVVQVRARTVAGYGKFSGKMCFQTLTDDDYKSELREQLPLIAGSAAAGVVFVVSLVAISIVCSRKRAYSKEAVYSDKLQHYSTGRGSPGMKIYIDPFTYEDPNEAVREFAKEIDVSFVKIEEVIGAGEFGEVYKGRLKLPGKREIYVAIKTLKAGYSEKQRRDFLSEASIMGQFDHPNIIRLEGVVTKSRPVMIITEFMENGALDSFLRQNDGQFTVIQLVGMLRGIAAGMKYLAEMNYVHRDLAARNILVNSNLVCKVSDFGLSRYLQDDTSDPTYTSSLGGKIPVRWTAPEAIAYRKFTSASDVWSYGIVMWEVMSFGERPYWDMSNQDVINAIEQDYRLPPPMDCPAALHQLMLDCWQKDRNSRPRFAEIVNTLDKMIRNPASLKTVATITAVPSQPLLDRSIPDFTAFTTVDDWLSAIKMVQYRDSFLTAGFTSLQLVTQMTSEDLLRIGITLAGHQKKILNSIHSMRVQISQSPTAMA

[2] = target: T2, Ephrin type-B receptor 2 (Homo sapiens) (UniProt P29323); details: at 1 µM
T2 sequence (whole entry): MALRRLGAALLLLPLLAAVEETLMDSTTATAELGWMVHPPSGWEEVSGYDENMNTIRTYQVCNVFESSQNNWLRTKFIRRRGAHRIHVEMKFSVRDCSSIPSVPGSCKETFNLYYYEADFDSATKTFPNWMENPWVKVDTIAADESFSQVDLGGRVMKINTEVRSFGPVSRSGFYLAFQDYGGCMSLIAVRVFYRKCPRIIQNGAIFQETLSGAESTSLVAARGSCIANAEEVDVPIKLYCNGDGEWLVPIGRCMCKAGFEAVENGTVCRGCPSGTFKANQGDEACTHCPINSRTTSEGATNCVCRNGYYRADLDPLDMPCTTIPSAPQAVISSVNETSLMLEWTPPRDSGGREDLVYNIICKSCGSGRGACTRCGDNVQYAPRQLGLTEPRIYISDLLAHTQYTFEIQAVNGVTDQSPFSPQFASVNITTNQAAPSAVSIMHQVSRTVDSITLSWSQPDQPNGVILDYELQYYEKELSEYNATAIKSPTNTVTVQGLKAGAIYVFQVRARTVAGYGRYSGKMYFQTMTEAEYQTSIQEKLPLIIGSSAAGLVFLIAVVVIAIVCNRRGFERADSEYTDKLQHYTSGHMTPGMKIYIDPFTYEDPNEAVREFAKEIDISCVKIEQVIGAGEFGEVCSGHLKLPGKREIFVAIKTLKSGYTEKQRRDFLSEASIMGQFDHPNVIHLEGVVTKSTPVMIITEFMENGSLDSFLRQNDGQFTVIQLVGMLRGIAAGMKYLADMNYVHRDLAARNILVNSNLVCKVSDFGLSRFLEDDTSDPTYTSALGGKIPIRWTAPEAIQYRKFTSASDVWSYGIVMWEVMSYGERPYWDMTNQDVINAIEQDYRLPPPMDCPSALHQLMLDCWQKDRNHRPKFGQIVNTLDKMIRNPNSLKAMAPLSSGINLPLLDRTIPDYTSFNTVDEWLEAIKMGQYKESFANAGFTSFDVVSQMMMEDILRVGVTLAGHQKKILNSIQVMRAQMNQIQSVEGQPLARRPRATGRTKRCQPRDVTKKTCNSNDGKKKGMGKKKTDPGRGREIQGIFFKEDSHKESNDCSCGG

[3] = target: T2, Ephrin type-B receptor 2 (Homo sapiens); details: at 10 µM
[4] = target: T3, Ephrin type-B receptor 3 (Homo sapiens) (UniProt P54753); details: at 1 µM
T3 sequence (whole entry): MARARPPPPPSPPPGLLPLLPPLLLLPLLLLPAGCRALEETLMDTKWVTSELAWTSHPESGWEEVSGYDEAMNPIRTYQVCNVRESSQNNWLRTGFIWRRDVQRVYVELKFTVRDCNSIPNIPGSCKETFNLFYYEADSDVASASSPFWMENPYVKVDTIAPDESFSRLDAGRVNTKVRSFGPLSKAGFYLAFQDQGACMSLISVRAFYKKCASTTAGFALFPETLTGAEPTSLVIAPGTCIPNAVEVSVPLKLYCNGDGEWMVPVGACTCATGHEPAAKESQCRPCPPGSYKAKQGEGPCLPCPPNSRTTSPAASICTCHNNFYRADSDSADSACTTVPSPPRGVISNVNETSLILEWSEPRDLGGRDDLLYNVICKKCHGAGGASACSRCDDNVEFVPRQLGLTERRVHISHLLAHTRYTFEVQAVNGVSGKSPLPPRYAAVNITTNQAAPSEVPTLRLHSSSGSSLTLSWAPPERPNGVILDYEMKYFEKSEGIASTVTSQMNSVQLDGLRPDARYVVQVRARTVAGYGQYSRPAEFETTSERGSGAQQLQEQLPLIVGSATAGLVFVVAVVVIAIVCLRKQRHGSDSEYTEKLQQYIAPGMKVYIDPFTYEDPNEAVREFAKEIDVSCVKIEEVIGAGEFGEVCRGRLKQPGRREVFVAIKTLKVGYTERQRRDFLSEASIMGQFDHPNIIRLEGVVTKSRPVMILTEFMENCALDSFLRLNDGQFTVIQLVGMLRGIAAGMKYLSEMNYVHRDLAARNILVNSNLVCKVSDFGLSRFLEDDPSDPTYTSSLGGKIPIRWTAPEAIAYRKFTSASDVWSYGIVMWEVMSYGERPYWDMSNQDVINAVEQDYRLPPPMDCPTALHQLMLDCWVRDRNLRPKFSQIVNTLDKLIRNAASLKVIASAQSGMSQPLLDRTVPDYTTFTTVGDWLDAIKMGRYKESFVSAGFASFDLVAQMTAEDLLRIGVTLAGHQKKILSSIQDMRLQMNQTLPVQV

[5] = target: T3, Ephrin type-B receptor 3 (Homo sapiens); details: at 10 µM
[6] = target: T4, Ephrin type-B receptor 4 (Homo sapiens) (UniProt P54760); details: at 1 µM
T4 sequence (whole entry): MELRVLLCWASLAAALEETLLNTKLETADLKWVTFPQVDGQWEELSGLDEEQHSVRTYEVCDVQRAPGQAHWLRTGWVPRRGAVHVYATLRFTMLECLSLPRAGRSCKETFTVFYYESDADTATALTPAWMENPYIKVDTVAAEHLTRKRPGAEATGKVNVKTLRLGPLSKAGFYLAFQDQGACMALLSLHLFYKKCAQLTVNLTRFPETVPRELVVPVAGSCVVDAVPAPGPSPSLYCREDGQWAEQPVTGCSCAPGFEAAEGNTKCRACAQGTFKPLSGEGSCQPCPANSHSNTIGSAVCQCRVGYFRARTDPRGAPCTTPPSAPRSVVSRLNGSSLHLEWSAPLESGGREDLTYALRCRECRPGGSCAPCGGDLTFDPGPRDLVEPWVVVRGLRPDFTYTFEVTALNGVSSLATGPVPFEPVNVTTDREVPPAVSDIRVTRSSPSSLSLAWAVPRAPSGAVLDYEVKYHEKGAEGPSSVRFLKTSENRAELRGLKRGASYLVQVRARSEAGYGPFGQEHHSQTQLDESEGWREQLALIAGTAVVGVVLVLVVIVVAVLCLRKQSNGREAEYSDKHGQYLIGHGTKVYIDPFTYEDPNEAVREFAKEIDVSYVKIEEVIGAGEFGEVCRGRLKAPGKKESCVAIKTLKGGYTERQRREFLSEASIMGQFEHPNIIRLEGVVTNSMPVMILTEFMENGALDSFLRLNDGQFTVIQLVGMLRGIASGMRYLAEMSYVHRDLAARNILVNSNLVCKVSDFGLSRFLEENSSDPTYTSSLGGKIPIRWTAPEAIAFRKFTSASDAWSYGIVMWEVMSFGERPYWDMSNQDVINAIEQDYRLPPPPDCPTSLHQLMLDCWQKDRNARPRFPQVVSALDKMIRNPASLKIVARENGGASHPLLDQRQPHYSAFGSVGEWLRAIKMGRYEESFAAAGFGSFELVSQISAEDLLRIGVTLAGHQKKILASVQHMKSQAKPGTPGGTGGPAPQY

[7] = target: T4, Ephrin type-B receptor 4 (Homo sapiens); details: at 10 µM
[8] = target: Receptor tyrosine-protein kinase erbB-4 (Homo sapiens) (UniProt Q15303); details: at 1 µM
Sequence of Receptor tyrosine-protein kinase erbB-4 (Homo sapiens) (Q15303 whole entry): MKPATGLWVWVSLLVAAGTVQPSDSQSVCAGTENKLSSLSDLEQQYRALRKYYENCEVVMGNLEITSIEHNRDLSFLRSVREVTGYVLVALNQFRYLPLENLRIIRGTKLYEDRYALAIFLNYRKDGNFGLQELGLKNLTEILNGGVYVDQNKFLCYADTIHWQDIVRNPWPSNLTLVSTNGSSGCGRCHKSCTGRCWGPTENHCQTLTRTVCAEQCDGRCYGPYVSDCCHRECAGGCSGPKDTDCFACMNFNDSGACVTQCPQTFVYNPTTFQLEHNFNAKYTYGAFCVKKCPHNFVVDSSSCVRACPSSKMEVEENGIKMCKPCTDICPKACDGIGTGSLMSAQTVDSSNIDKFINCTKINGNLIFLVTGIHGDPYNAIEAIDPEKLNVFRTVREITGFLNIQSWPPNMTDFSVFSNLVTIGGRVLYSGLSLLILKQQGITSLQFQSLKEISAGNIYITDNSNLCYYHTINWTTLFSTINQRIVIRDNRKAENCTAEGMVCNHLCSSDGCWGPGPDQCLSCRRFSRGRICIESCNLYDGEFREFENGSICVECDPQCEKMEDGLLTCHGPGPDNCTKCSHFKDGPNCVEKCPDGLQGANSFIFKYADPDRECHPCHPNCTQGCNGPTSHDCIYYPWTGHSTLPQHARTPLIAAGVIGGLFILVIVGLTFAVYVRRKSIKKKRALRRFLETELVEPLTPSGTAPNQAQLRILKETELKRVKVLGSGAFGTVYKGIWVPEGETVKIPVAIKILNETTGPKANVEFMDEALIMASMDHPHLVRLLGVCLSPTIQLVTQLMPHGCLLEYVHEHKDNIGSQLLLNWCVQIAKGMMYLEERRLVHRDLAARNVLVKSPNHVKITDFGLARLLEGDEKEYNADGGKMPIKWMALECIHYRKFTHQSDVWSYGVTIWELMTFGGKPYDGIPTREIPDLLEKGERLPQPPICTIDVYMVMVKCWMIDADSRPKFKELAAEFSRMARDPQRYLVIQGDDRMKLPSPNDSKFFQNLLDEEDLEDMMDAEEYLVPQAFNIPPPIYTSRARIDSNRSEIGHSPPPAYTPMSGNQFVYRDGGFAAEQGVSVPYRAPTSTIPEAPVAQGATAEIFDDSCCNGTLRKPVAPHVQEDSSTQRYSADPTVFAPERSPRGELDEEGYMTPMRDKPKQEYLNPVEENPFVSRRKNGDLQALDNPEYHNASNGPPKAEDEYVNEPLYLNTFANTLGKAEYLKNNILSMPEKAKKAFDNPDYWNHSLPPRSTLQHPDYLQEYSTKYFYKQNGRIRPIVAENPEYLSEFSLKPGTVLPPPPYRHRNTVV

[9] = target: Receptor tyrosine-protein kinase erbB-4 (Homo sapiens) (UniProt Q15303); details: at 10 µM
[10] = target: Focal adhesion kinase 1 (Homo sapiens) (UniProt Q05397); details: at 1 µM
Sequence of Focal adhesion kinase 1 (Homo sapiens) (Q05397 2-1052 limits assumed): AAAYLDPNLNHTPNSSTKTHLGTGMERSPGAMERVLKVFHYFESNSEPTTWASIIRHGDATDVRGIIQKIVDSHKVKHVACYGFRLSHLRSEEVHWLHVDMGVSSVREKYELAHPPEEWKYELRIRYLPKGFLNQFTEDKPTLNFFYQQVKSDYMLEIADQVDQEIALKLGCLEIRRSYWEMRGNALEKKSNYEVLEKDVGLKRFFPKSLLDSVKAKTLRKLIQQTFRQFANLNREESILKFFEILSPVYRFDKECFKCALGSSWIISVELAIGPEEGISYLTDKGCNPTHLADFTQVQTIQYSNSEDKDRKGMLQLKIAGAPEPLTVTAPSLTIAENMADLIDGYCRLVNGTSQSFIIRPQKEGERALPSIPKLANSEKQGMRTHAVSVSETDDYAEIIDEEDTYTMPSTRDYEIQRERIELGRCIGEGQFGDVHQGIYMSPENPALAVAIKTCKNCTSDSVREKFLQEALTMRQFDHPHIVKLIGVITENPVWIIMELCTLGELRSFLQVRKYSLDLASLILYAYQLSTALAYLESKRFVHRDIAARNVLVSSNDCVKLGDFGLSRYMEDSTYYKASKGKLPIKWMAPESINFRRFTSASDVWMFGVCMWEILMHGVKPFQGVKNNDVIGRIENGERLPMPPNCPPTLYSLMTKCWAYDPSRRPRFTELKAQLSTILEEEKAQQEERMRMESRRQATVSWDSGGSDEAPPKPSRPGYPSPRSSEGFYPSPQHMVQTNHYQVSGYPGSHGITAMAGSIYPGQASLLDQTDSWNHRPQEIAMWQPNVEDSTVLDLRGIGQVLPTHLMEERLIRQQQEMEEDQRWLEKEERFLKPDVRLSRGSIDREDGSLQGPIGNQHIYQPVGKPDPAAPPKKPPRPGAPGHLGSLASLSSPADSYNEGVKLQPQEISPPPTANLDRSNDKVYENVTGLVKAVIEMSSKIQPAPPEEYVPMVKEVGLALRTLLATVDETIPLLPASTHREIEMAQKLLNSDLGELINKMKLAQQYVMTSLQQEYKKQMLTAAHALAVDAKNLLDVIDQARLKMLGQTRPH

COc1ccc(C(=O)Nc2sc3c(c2C(N)=O)CCCC3)cc1OC gave a residual activity [1] of 100%, a residual activity [2] of 122% and a residual activity [3] of 110%. For the same compound, the residual activity [4] was 110% (inactive), the residual activity [5] was 122% and the residual activity [6] was 98%. It also gave a residual activity [7] of 120%, a residual activity [8] of 87% and a residual activity [9] of 97%. The residual activity [10] was 119%.
